About 10 (0.005%) of roughly 220,000 compounds were called active. Cut-off read from the data, not from the text of the source: active = maximum fold increase above about 1.5; inconclusive = no clear call, values can overlap the other calls; inactive = below that; tested in PC3 cells. These entries were drawn from the full list.
Test: compounds boosting herpes simplex virus growth – fold increase, host cell viability (AID 1956)
Conditions: HSV replication augmentation in cells; fold increase: measured here: primary screen fold increase 10 uM, at 10 µM, stronger effect = higher value; maximum fold increase: at 0.098 µM, stronger effect = higher value; viability: measured here: host cell viability series, at 25 µM, stronger effect = lower value

Structure (SMILES)	fold increase	outcome
Cc1nc(Cl)c(C#N)c2c1CCCC2	0.96	inactive
O=c1[nH]snc1-c1c(Cl)cccc1Cl	0.9	inactive
C[C@@H](NC(=O)OC(C)(C)C)c1nnc(S(=O)(=O)Cc2ccccc2)o1	0.98	inactive
OCC[C@H]1C[C@H](O)[C@@H](O)[C@]2(CCCCO2)O1	0.79	inactive
CCCCCCCCCCCCN1[C@@H](CC(C)=O)c2cc(F)cc(F)c2S1(=O)=O	0.93	inactive
COc1ccc(CN2[C@@H](CC(=O)O)c3cc(F)ccc3S2(=O)=O)cc1	0.82	inactive
C=CCC(Nc1ccccc1)c1cccc(OC)c1OC (stereo not given)	0.99	inactive
COc1ccc(CNC(=O)C2(CC3CC(c4ccccc4)=NO3)CCN(C(=O)c3cccc(O)c3)CC2)cc1 (stereo not given)	0.88	inactive
CC1CCN(Cc2nc(-c3ccc(Cl)cc3)no2)CC1	0.99	inactive
NC(=O)NC(=O)CSc1nc2cc([N+](=O)[O-])ccc2n1-c1cccc(C(F)(F)F)c1	0.9	inactive
COc1ccc(N2C(=O)C3C(C2=O)C(C(=O)c2ccccc2)N2CCCC32)cc1 (stereo not given)	1.02	inactive
Cc1ccccc1NC(=O)Nc1ccccc1N1CCCCC1	0.85	inactive
CCCC[C@@H]1CN=C(N)N1CCc1cccc(F)c1	0.84	inactive
C/C=C(/C)C(=O)O[C@@H]1c2cc3c(c4c2[C@@]2(CO4)C(=O)C(OC)=C(OC)C=C2C[C@@H](C)[C@H]1C)OCO3	0.75	inactive
CC1Cc2ccccc2N1CC(=O)Nc1ccc(S(N)(=O)=O)cc1 (stereo not given)	1.03	inactive
O=C(Nc1nnc(COc2ccccc2)s1)Nc1ccccc1F	0.9	inactive
COc1ccc(COCCN2CCN(S(=O)(=O)c3ccccc3)CCC2=O)cc1	0.895	inactive
N/C(=N\OC(=O)CCn1cccc(C(F)(F)F)c1=O)c1ccc(OC(F)(F)F)cc1	0.99	inactive
C=CC(COCc1ccccc1)N(Cc1ccccc1)S(=O)(=O)c1ccccc1Br (stereo not given)	1.29	inactive
Cc1cc(C(=O)NNS(=O)(=O)c2ccccc2C(F)(F)F)nn1C(C)(C)C	1	inactive
CC1(C)S[C@@H]2[C@H](N=CN3CCCCCC3)C(=O)N2[C@H]1C(=O)O	0.85	inactive
CN(C)N=Nc1ccc2nc[nH]c2c1	1.29	inactive
O=C(O)C1CCN(c2ccc([N+](=O)[O-])cc2[N+](=O)[O-])CC1	0.9	inactive
CCOC(=O)c1ccc(NC(=O)c2nc[nH]c2C(=O)NCc2ccccc2)cc1	0.92	inactive
CC(C)(C)Oc1ccccc1Nc1nc(NCCO)nc(N2CCCC2)n1	0.69	inactive

Source: PubChem BioAssay AID1956 (SRMLSC, 2009)
